Measured values published in PubChem BioAssay AID743287 (Broad Institute, 2014).
In all, about 370,000 compounds went through this assay and about 2,300 (0.62%) were called active. The entries come from a sample that favours actives as a whole. Values without a mark were called inactive.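 How the source made its calls: active means lowest replicate activation of at least 40%, so every replicate reaches that level; inactive means the rest.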

Assay: primary screen for activators of insulin secretion dependent on glucose, INS-1E cells, GLuc reporter luminescence (AID 743287);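 further: 0% = median of neutral control wells and 100% = median of IBMX positive control wells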
Conditions: INS-1E GLuc reporter insulin secretion, 2-3 h, at 16.6 µM, stronger effect = higher value
With `CNC[C@@H]1Oc2ccc(NC(C)=O)cc2CC(=O)N(C)C[C@@H]1C` the activation was 3.12%.
Compound `CC(=O)N(C)C[C@@H]1Oc2ccc(NC(=O)NC(C)C)cc2C(=O)N(C)C[C@H]1C` has an activation of 9.69%.
Work on `COC(=O)C1=C(C)NC(=S)NC1c1ccc(OCC(=O)N2CC(C)OC(C)C2)c(OC)c1` (centres undefined) yielded an activation of 8.95%.
`CCCNC(=O)N1CC(=O)N2[C@H](CO)[C@@H](c3ccc(-c4ccc(F)cc4)cc3)[C@H]2C1` showed an activation of -19.7%.
For `CC1CN(Cc2ccco2)C(=S)N(c2ccccc2)C1=O` (centres undefined), the activation was 10.7%.
For `CN1c2ccc(-c3cccc(F)c3)cc2[C@H]2[C@H](CCN2C(=O)C2CCCC2)[C@@H]1CO`, the activation was -41.3%.
In the case of `CCC(=O)N(C)C[C@@H]1Oc2cc(C#CCOC)ccc2S(=O)(=O)N([C@H](C)CO)C[C@H]1C`, the activation is reported as 8.1%.
Work on `Cc1ccc(C)c(NC(=O)NNC(=O)c2ccc3ccccc3c2O)c1` yielded an activation of -0.162%.
Compound `CC(Sc1nc2cc(Cl)ccc2s1)C(=O)Nc1ccc2c(c1)OCO2` (centres undefined) has an activation of -18.8%.
For `C[C@H](CO)N1C[C@H](C)[C@@H](CN(C)C(=O)C2CCCCC2)OCCCC[C@H](C)Oc2ccc(N(C)C)cc2C1=O`, the activation was -2.98%.
`C[C@H]1CN(C)C(=O)c2cccc(N(C)C)c2O[C@@H]1CN(C)C` showed an activation of -6.84%.
`COc1ccccc1C(=O)NC(=O)COC(=O)C1CC1` gave an activation of -1.88%.
For `CCCc1cc(=O)n2[nH]c(C)c(-c3ccc(Cl)cc3)c2n1`, the activation was 43.7% (active).
With `CCCNC(=O)Nc1ccc2c(c1)OC[C@@H](C)N(CC1CCCC1)C[C@@H](C)[C@H](OC)CN(C)C2=O` the activation was -11.9%.
Compound `CC(C)c1ccc(NS(=O)(=O)c2cn(C)c(=O)n(C)c2=O)cc1` has an activation of 18.1%.
With `CCC[C@H]1CCCC/C=C\CCCC(=O)OCCN1C(=O)OC(C)(C)C` the activation was 66.4% (active).
In the case of `CC(C)C#Cc1ccc2c(c1)O[C@@H](CN(C)C(=O)C1CCC1)[C@@H](C)CN([C@@H](C)CO)S2(=O)=O`, the activation is reported as -2.35%.
Work on `C[C@@H]1CN([C@H](C)CO)C(=O)c2cc(NS(=O)(=O)c3cccs3)ccc2O[C@@H](C)CCCCO[C@@H]1CN(C)C(=O)c1ccncc1` yielded an activation of -1.55%.
With `O=C(Nc1ccccc1F)N1CC(=O)N2[C@H](CO)[C@H](c3ccc(C#CC4CC4)cc3)[C@@H]2C1` the activation was -9.47%.
Work on `COc1ccc(S(=O)(=O)N(C)C[C@H]2Oc3ccc(NS(=O)(=O)c4ccc(F)cc4)cc3C(=O)N([C@H](C)CO)C[C@H]2C)cc1` yielded an activation of -11.6%.
Work on `Cc1ccccc1-c1ccc([C@H]2[C@@H](CO)N3C(=O)CN(C(=O)c4cccnc4)C[C@@H]23)cc1` yielded an activation of -14.5%.
Compound `C[C@H](CO)N1C[C@H](C)[C@@H](CN(C)CC2CC2)Oc2ccc(NS(=O)(=O)c3cn(C)cn3)cc2CC1=O` has an activation of 9.55%.
Work on `CC=CCn1c(SCCCc2ccccc2)nc2c1c(=O)[nH]c(=O)n2C` yielded an activation of 3.95%.
In the case of `C[C@@H]1CN([C@@H](C)CO)C(=O)c2cccc(NC(=O)Nc3cccc4ccccc34)c2O[C@@H]1CN(C)CC1CC1`, the activation is reported as 21.1%.
In the case of `O=C(Nc1ccc(F)cc1)N1CC(=O)N2[C@H](CO)[C@H](c3ccc(C#Cc4ccccc4)cc3)[C@H]2C1`, the activation is reported as -21.6%.
With `COc1ccc(CCNC(=O)NS(=O)(=O)c2ccc(C)cc2)cc1OC` the activation was 58.1% (active).
`Cc1ccc(S(=O)(=O)N(C)C[C@@H]2Oc3ccc(NC(=O)C4CCCCC4)cc3CC(=O)N([C@@H](C)CO)C[C@H]2C)cc1` showed an activation of -11.4%.
For `O=C(COc1cccc2c1CCNC2=O)NC1CCCCC1`, the activation was 44.9% (active).
In the case of `O=C(O)c1ccc(-n2nc(-c3ccccc3)c3ccccc3c2=O)cc1`, the activation is reported as 65.3% (active).
For `Cc1ccc(-c2cc(C(=O)Nc3nn[nH]n3)c3ccccc3n2)c(C)c1`, the activation was 63.4% (active).
With `C=CCNc1nc(N)c([N+](=O)[O-])c(NC2CCCCC2)n1` the activation was 20.2%.
Work on `C[C@@H]1CN(C)C(=O)c2cccc(N(C)C)c2O[C@H]1CN(C)S(C)(=O)=O` yielded an activation of 23.8%.
Work on `COc1ccc(NC(=O)N[C@H]2C=C[C@H](CC(=O)NCc3ccccn3)O[C@H]2CO)cc1` yielded an activation of 15.4%.
Work on `CCCNC(=O)N1C[C@@H](O)COC[C@H]2O[C@H](CC(=O)N3CCC(Cc4ccccc4)CC3)CC[C@@H]21` yielded an activation of 2.87%.
Compound `CCCCc1c(-c2ccc(Cl)cc2)ncn1CCc1ccccc1OC` has an activation of -9.43%.
With `CCC(=O)Nc1ccc2c(c1)C(=O)N(C)C[C@@H](OC)[C@H](C)CN(Cc1cccnc1)[C@@H](C)CO2` the activation was -1.44%.
For `CCCC#Cc1ccc2c(c1)O[C@H](CN(C)C(=O)C1CCCCC1)[C@H](C)CN([C@H](C)CO)S2(=O)=O`, the activation was -12.4%.
`O=C(C1CCOCC1)N1CC(=O)N2[C@H](CO)[C@H](c3ccc(C#CC4CCCCC4)cc3)[C@H]2C1` showed an activation of 6.98%.
In the case of `O=C(Cc1cccnc1)N1CC(=O)N2[C@@H](CO)[C@@H](c3ccc(C#CC4CCCCC4)cc3)[C@@H]2C1`, the activation is reported as -3.29%.
`COc1cccc(NC(=O)CSc2nnc(Cc3ccc(OC)c(OC)c3)o2)c1` gave an activation of 37.6%.
Compound `CC(=O)Nc1ccc(NC(=O)C2CCCN2S(=O)(=O)c2cccc(C(F)(F)F)c2)cc1` (centres undefined) has an activation of -4.8%.
Compound `CC(C)(C)C(=O)c1c(N)[nH]c(C(=O)c2ccccc2)c1-c1ccc(F)cc1` has an activation of 0.681%.
With `COc1cc2c(cc1OC)/C(=C/C(=O)c1ccc(NC(C)=O)cc1)NCC2` the activation was 70% (active).
Work on `CN(C)CC(=O)N1CC2(C1)[C@H](c1ccccc1)[C@H](CO)N2C(=O)C1CC1` yielded an activation of 10.8%.
In the case of `CC(=O)Nc1cc(-c2cccc(CO)c2)cn2c(-c3cccc(C(F)(F)F)c3)cnc12`, the activation is reported as -3.82%.
For `CCOC(=O)Cn1c(=O)n(Cc2ccc(OC)cc2)c(=O)c2cccnc21`, the activation was 46.4% (active).
In the case of `CN(C)C(=O)C[C@H]1CC[C@@H](NC(=O)Nc2cccc(F)c2)[C@H](CO)O1`, the activation is reported as 3.3%.
`O=C(C[C@H]1CC[C@H](NC(=O)c2ccncc2)[C@H](CO)O1)Nc1ccccc1` gave an activation of 22%.
Compound `Cc1cc(NC(=O)COc2ccccc2C#N)no1` has an activation of 10.8%.
In the case of `NC(=O)Nc1ccccc1C(=O)NCCc1ccccc1`, the activation is reported as 16.6%.
With `O=C(COC(=O)/C=C/c1ccc(Cl)cc1)NC1CCS(=O)(=O)C1` (centres undefined) the activation was 14.8%.
Compound `C[C@@H]1CN([C@@H](C)CO)C(=O)CCCn2cc(nn2)CO[C@@H]1CN(C)C(=O)C1CCCCC1` has an activation of 5.75%.
With `CN1C(=O)c2cc(NC(=O)C3CCC3)ccc2OC[C@@H]2O[C@@H](CC(=O)NCc3ccccc3F)CC[C@@H]21` the activation was 19.7%.
With `CCCN1Cc2cccc(C(=O)NCc3ccccc3)c2C1=O` the activation was 72.4% (active).
`COc1cccc2cc(C(=O)NCc3ccc(C)cc3)c(=N)oc12` gave an activation of 12.3%.
With `COc1ccc(S(=O)(=O)N(C)CC(=O)Nc2ccc3c(c2)OCCO3)cc1OC` the activation was 79.4% (active).
`COc1ccc(S(=O)(=O)N(C)C[C@H]2Oc3c(NS(=O)(=O)c4cccs4)cccc3C(=O)N([C@H](C)CO)C[C@@H]2C)cc1` showed an activation of -10.4%.
With `Cc1ccc(F)c(NC(=O)CCOc2ccccc2C)c1` the activation was -15%.
For `O=C(NCCc1ccccc1)c1c[nH]c2ccc(F)cc2c1=O`, the activation was -9.34%.
`S=C(NCCCc1cnc[nH]1)NCCCN(Cc1ccc(Cl)c(Cl)c1)c1ccc(Br)cn1` gave an activation of 17%.
In the case of `C[C@@H]1CN([C@H](C)CO)C(=O)Cc2cc(NC(=O)Nc3ccc(C(F)(F)F)cc3)ccc2O[C@@H]1CN(C)S(=O)(=O)c1ccccc1`, the activation is reported as 7.64%.
In the case of `COc1ccc(CN(C)Cc2nc3cc(OC)c(OC)cc3c(=O)[nH]2)c(OC)c1`, the activation is reported as -31.6%.
Work on `O=C1c2oc3ccccc3c(=O)c2C(c2cccc(O)c2)N1c1ccccn1` (centres undefined) yielded an activation of -8.86%.
Work on `Cc1nnc(NC(=O)CSc2nc(C3CCCCC3)nc3ccccc23)s1` yielded an activation of 16.1%.
With `CCOc1ccc(/C=N/NC(=O)CSc2ccccn2)cc1O` the activation was 47.7% (active).
`O=C(C[C@H]1CC[C@H]2[C@@H](COC[C@@H](O)CN2S(=O)(=O)c2ccc(Cl)cc2)O1)NCCN1CCCCC1` showed an activation of 17.3%.
For `COCc1ccc(CN2CCC(Oc3ccc(C(=O)NCc4ccccn4)cc3)CC2)o1`, the activation was 2.23%.
Compound `C[C@@H]1CCCCO[C@@H](CN(C)C(=O)CCCN(C)C)[C@@H](C)CN([C@H](C)CO)C(=O)c2cc(NC(=O)CCCN(C)C)ccc2O1` has an activation of 12.7%.
`COc1ccc(S(=O)(=O)N2CCOCC2)cc1NC(=O)Cc1c(F)cccc1Cl` gave an activation of -12.7%.
`C/C=C/c1ccc(OCCOc2ccc(C=O)cc2OC)c(OC)c1` gave an activation of 10.7%.
In the case of `COc1ccc(CNC(=O)COC(=O)CCS(=O)(=O)c2ccc(C)cc2)cc1OC`, the activation is reported as 45.1% (active).
Compound `COc1ccc2c3c([nH]c2c1)[C@H](CO)N(CC1CC1)CC31CN(C(=O)Nc2cccc(F)c2)C1` has an activation of -17.2%.
With `C[C@H](CO)N1C[C@H](C)[C@H](CN(C)S(C)(=O)=O)Oc2ncc(C3=CCCC3)cc2C1=O` the activation was 23.9%.
`CN1C(=O)c2cc(NS(C)(=O)=O)ccc2OC[C@H]2O[C@H](CC(=O)NCc3ccccc3)CC[C@H]21` showed an activation of 4.81%.
With `COc1ccc(S(=O)(=O)N2CCOCC2)cc1NC(=O)COc1ccccc1` the activation was 43.9% (active).
For `CCCCCCCCCCOC(=O)Cn1c(COc2ccc(C)cc2)[n+](C)c2ccccc21`, the activation was 193% (active).
Work on `CCC(=O)N1CCC2(CC1)CN(Cc1cccc(OC)c1)[C@@H](CO)c1[nH]c3cc(OC)ccc3c12` yielded an activation of 5.34%.
Compound `O=C(NC[C@@H]1[C@@H](c2ccccc2)[C@@H](CO)N1Cc1ccccn1)C1CCC1` has an activation of 1.69%.
With `CCOC(=O)C1(Cc2cccc(OC)c2)CCN(C(C)COC)CC1` (centres undefined) the activation was 5.01%.
